Results from the supplement of paper PMC10849652.
About 7,900 targets were measured; listed, in parts, are those with a hit and a random draw of the rest. About 0.6% of all pairs of compound and target were hits.

How the values were obtained:
Test in all cases: log2 fold change, soluble protein after heating vs DMSO (PISA); higher = thermal stabilisation; K562 cells, 10 uM, 30 min; active = over 0.2 and 3.5 SD of the protein, either way, in both replicates (recomputed)
IRAK-1-4 Inhibitor I = compound: C1COCCN1CCN2C3=CC=CC=C3N=C2NC(=O)C4=CC(=CC=C4)[N+](=O)[O-] [IRAK-1-4 Inhibitor I]
How it was run: (§1)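 K562 cells (2×10^6 cells/mL) were treated with 10 μM compound for 30 min, and aliquots were heated for 3 min over 48°C-58°C. Pooled aliquots were extracted in PBS with 0.5% NP-40 at 4°C, and the supernatant after 21,000xg for 90 min was measured by TMTpro 16plex LC-MS/MS with channel sums equalised. Reported thermal stability, relative to control samples and from duplicates, is a log2 fold change.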

ibrutinib = compound: C=CC(=O)N1CCC[C@@H](n2nc(-c3ccc(Oc4ccccc4)cc3)c3c(N)ncnc32)C1 [ibrutinib]
How it was run: as §1

[1] = compound: CC(=O)c1cnc2ccc(-c3cc(Cl)c(O)c(Cl)c3)nc2c1N[C@H]1CC[C@H](CN(C)C)CC1
How it was run: as §1

ralimetinib = compound: CC(C)(C)Cn1c(N)nc2ccc(-c3[nH]c(C(C)(C)C)nc3-c3ccc(F)cc3)nc21 [ralimetinib]
How it was run: as §1

[2] = compound: CC(C)(O)CC(=O)NCCn1ccc2ncnc(Nc3ccc(Oc4cccc(C(F)(F)F)c4)c(Cl)c3)c21
How it was run: as §1

[3] = compound: CC(C)C1=C2N=C(C=C(N2N=C1)NCC3=CC=CC=C3)NCCCCCCN
How it was run: as §1

[4] = compound: CC(C)C[C@@H](C=O)NC(=O)[C@H](CC(C)C)NC(=O)[C@H](CC(C)C)NC(=O)OCc1ccccc1
How it was run: as §1

pinometostat = compound: CC(C)N(C[C@H]1O[C@@H](n2cnc3c(N)ncnc32)[C@H](O)[C@@H]1O)[C@H]1C[C@@H](CCc2nc3cc(C(C)(C)C)ccc3[nH]2)C1 [pinometostat]
How it was run: as §1

[5] = compound: CC1=C(C(CC(=O)N1)C2=CC=C(C=C2)C(F)(F)F)C(=O)NC3=C(C=C4C(=C3)C=NN4)F
How it was run: as §1

[6] = compound: CC1=C(C2=C(C=C1)C(=O)C3=CC=CC=C3N2CCCN)C
How it was run: as §1

Measured: log2 fold change

EEA1 (UniProt Q15075)
inactive: IRAK-1-4 Inhibitor I 0.037 | ibrutinib 0.002 | [1] 0.02 | ralimetinib -0.068 | [2] 0.013 | [3] 0.025 | [4] -0.022 | pinometostat -0.041 | [5] 0.001 | [6] -0.004

EXOC4 (UniProt Q96A65)
inactive: IRAK-1-4 Inhibitor I -0.123 | ibrutinib -0.028 | [1] -0.007 | ralimetinib 0.024 | [2] -0.099 | [4] 0.04 | pinometostat 0.143 | [5] 0.035 | [6] -0.01
active: [3] -0.442

ELOC (UniProt Q15369)
Chain of UniProt Q15369 (Q15369 whole entry, looked up): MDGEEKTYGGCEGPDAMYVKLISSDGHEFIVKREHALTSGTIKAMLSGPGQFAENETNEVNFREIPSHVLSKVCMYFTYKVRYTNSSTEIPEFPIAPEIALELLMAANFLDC
inactive: IRAK-1-4 Inhibitor I 0.017 | ibrutinib -0.011 | [1] -0.018 | ralimetinib -0.027 | [2] -0.07 | [3] -0.032 | [4] -0.042 | pinometostat 0.008 | [5] 0.002 | [6] 0.165

EEF1AKNMT (UniProt Q8N6R0)
inactive: IRAK-1-4 Inhibitor I -0.081 | ibrutinib -0.116 | [1] -0.026 | ralimetinib 0.141 | [2] -0.097 | [3] -0.199 | [4] 0.127 | [5] -0.029 | [6] 0.13
active: pinometostat 0.354

CTSL (UniProt P07711)
Chain of UniProt P07711 (P07711 whole entry, looked up): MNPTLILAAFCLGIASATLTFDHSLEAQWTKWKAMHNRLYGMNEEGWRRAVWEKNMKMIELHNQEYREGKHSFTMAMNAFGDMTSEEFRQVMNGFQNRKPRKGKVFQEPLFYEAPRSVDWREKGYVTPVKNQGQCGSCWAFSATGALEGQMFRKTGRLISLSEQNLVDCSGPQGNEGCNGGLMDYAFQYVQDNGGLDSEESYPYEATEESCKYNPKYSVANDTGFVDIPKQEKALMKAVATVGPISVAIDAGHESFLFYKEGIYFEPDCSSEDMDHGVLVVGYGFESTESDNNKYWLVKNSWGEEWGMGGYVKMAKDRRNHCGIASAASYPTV
active: [3] -0.412
inactive: IRAK-1-4 Inhibitor I 0.068 | ibrutinib 0.009 | [1] 0.099 | ralimetinib 0.022 | [2] -0.014 | [4] 0.098 | pinometostat -0.006 | [5] -0.01 | [6] -0.031

DHCR7 (UniProt Q9UBM7)
inactive: IRAK-1-4 Inhibitor I -0.045 | ibrutinib -0.091 | [1] -0.085 | ralimetinib 0.056 | [2] 0.067 | [3] -0.021 | [4] 0.011 | pinometostat 0.199 | [5] 0.037 | [6] 0.15

EHD2 (UniProt Q9NZN4)
inactive: IRAK-1-4 Inhibitor I 0.009 | ibrutinib 0.008 | [1] -0.038 | ralimetinib 0.003 | [2] -0.033 | [3] 0.002 | [4] 0.036 | pinometostat -0.044 | [5] 0.003 | [6] 0.001

ERLIN1 (UniProt O75477)
inactive: IRAK-1-4 Inhibitor I -0.073 | ibrutinib -0.06 | [1] 0.105 | ralimetinib 0.054 | [2] -0.018 | [4] -0.007 | pinometostat 0.098 | [5] 0.012 | [6] 0.068
active: [3] -0.269

E2F4 (UniProt Q16254)
inactive: IRAK-1-4 Inhibitor I -0.025 | ibrutinib -0.009 | [1] -0.073 | ralimetinib 0.011 | [2] -0.072 | [3] -0.167 | [4] 0.038 | pinometostat 0.001 | [5] 0 | [6] -0.119

EPHX2 (UniProt P34913)
active: [3] 0.285
inactive: IRAK-1-4 Inhibitor I 0.044 | ibrutinib 0.096 | [1] -0.024 | ralimetinib -0.026 | [2] -0.018 | [4] 0.012 | pinometostat 0.144 | [5] 0.073 | [6] -0.006

FADS1, A0A0A0MR51
inactive: IRAK-1-4 Inhibitor I 0.085 | ibrutinib 0.015 | [1] -0.07 | ralimetinib 0.017 | [3] -0.044 | [4] 0.05 | pinometostat 0.027 | [5] -0.013 | [6] 0.003
active: [2] 0.355

DOCK8 (UniProt Q8NF50)
inactive: IRAK-1-4 Inhibitor I 0.047 | ibrutinib 0.015 | [1] 0.029 | ralimetinib 0.105 | [2] -0.198 | [3] 0.152 | [4] 0.274 | pinometostat 0.059 | [5] 0.064 | [6] -0.121

DHRS1 (UniProt Q96LJ7)
inactive: IRAK-1-4 Inhibitor I 0.037 | ibrutinib 0.105 | [1] 0.045 | ralimetinib 0.014 | [2] 0 | [3] 0.614 | [4] 0.21 | pinometostat -0.087 | [5] 0.003 | [6] 0.071

DLD (UniProt P09622)
Chain of UniProt P09622 (P09622 whole entry, looked up): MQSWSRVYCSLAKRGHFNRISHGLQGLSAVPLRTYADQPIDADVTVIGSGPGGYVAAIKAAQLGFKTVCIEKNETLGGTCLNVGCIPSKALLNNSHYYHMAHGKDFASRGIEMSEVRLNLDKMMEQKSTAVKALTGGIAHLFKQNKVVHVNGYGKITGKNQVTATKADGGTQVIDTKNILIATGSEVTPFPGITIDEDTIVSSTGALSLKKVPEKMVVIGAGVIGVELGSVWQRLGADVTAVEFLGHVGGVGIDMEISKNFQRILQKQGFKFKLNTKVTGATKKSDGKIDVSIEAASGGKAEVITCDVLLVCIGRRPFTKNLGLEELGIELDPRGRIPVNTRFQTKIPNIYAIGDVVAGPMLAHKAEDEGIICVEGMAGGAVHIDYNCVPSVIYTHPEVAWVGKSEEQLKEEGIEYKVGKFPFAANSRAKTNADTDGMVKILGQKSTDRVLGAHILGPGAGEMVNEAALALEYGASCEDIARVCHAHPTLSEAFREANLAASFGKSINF
inactive: IRAK-1-4 Inhibitor I 0.079 | ibrutinib 0.007 | [1] 0.043 | ralimetinib -0.004 | [2] -0.043 | [3] -0.125 | [4] -0.029 | pinometostat 0.001 | [5] 0.014 | [6] -0.008

FAM83D (UniProt Q9H4H8)
Chain of UniProt Q9H4H8 (Q9H4H8 whole entry, looked up): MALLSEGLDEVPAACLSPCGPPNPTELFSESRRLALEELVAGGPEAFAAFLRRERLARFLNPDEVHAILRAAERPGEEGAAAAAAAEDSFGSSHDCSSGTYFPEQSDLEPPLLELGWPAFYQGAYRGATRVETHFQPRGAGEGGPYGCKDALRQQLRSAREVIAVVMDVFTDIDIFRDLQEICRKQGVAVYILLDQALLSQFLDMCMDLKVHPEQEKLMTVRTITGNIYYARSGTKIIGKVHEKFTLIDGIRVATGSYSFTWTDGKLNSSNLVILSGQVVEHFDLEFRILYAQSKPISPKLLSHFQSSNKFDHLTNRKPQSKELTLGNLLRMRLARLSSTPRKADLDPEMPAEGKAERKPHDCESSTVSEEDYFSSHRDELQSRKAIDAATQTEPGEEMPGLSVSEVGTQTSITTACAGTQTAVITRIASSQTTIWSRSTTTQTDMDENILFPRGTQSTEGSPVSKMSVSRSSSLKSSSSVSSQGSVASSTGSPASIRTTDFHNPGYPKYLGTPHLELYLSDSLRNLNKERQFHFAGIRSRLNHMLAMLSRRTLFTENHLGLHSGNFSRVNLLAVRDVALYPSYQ
inactive: IRAK-1-4 Inhibitor I 0 | ibrutinib -0.094 | [1] 0.022 | ralimetinib 0.145 | [2] -0.035 | [3] -0.232 | [4] -0.062 | pinometostat 0.041 | [5] -0.049 | [6] 0.1

DUS2 (UniProt Q9NX74)
inactive: IRAK-1-4 Inhibitor I 0.014 | ibrutinib 0.041 | [1] -0.063 | ralimetinib 0.033 | [2] -0.161 | [3] 0.043 | [4] 0.044 | pinometostat -0.001 | [5] 0.035 | [6] -0.1

DMXL1 (UniProt Q9Y485)
Chain of UniProt Q9Y485 (Q9Y485 whole entry, looked up): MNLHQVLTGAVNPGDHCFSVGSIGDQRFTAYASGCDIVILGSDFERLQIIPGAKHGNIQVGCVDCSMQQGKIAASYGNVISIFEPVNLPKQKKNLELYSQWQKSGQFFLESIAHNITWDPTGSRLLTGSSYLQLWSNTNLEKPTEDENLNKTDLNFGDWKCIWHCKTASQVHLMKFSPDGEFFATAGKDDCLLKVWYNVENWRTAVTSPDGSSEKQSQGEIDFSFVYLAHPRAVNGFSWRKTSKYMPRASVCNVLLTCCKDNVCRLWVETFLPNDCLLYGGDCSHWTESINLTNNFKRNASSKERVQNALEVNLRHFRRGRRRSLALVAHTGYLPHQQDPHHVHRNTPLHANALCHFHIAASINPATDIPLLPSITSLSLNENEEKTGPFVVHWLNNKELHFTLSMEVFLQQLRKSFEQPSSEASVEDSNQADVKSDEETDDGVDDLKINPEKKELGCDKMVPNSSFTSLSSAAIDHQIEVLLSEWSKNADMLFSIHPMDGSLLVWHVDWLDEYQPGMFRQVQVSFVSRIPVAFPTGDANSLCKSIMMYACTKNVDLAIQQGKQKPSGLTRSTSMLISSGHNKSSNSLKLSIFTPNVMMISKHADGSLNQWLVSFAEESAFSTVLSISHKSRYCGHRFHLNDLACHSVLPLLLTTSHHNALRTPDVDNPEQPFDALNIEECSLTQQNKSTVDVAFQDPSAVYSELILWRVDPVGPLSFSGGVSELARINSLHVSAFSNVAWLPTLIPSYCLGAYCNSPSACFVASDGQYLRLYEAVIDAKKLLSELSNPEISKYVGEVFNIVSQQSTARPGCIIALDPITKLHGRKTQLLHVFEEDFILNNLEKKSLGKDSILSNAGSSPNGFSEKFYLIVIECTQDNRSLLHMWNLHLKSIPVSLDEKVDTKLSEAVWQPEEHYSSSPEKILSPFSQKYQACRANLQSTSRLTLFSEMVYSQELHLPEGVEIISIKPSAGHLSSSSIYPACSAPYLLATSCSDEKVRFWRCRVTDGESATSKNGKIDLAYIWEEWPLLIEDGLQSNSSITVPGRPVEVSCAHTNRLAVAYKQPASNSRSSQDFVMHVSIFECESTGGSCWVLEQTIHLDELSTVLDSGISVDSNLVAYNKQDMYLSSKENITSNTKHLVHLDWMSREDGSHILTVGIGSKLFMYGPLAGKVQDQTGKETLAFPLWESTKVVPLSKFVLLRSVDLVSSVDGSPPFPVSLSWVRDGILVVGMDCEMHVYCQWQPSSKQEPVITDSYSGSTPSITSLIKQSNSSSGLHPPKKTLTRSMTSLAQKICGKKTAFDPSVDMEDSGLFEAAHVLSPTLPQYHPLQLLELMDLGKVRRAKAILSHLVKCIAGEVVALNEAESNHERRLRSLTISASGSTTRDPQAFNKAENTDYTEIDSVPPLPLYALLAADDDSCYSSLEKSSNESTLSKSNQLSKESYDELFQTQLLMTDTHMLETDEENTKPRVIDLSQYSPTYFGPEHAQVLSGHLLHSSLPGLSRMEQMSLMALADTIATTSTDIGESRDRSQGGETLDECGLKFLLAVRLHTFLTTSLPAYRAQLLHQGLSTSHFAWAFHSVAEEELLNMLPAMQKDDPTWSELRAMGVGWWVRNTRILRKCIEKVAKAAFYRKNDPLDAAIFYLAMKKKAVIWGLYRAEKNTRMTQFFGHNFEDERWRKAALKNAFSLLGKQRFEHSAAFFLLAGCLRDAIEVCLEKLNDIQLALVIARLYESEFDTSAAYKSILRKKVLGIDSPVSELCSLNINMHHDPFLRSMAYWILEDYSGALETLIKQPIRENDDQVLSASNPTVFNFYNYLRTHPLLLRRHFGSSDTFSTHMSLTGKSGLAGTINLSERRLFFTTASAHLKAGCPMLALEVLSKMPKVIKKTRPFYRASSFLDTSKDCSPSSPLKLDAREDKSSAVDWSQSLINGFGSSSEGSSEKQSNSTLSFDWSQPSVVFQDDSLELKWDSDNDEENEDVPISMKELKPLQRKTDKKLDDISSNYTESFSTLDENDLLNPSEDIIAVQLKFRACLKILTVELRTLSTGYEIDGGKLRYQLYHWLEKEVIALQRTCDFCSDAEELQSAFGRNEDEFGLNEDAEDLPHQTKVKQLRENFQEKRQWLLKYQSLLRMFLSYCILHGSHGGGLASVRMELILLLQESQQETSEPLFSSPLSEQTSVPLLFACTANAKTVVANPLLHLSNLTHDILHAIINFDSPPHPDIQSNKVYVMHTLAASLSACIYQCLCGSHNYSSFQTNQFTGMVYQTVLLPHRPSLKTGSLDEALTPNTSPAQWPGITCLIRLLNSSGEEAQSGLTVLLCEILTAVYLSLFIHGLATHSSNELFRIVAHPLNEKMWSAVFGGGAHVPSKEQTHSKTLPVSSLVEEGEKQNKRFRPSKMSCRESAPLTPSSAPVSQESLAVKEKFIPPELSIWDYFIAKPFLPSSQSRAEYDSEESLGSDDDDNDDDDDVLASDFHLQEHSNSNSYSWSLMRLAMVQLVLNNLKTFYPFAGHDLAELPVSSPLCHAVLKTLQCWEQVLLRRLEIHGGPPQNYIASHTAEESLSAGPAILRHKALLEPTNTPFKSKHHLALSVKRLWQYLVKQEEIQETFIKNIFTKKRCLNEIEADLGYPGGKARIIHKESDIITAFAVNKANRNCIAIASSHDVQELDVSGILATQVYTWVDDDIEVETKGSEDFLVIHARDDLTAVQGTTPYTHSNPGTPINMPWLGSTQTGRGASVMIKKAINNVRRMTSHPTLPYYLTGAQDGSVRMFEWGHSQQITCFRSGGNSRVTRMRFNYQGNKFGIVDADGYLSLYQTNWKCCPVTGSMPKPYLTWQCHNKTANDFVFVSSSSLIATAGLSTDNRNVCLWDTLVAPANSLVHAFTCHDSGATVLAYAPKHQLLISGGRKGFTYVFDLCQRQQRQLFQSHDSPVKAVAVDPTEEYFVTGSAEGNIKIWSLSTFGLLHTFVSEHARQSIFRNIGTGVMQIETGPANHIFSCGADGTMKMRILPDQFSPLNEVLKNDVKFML
inactive: IRAK-1-4 Inhibitor I -0.005 | ibrutinib 0.002 | [1] -0.035 | ralimetinib 0.028 | [2] -0.085 | [3] -0.231 | [4] 0.019 | pinometostat 0.042 | [5] -0.005 | [6] 0.069

DBNL isoform 3 (UniProt Q9UJU6)
inactive: IRAK-1-4 Inhibitor I -0.075 | ibrutinib -0.122 | [1] 0.006 | ralimetinib -0.015 | [2] -0.132 | [3] -0.136 | [4] -0.007 | pinometostat -0.044 | [5] -0.02 | [6] -0.066

DTYMK (UniProt P23919)
Chain of UniProt P23919 (P23919 whole entry, looked up): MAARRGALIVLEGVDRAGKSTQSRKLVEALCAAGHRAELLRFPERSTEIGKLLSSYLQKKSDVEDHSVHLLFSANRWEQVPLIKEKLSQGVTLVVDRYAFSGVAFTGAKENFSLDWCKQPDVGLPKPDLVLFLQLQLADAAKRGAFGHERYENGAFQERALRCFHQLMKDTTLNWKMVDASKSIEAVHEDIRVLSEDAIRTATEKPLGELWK
inactive: IRAK-1-4 Inhibitor I 0.076 | ibrutinib -0.003 | [1] -0.02 | ralimetinib -0.056 | [2] -0.178 | [3] -0.029 | [4] -0.013 | pinometostat 0.039 | [5] -0.01 | [6] 0.084

CTSV (UniProt O60911)
inactive: IRAK-1-4 Inhibitor I 0.032 | ibrutinib -0.002 | [1] 0.09 | ralimetinib -0.035 | [2] -0.005 | [4] 0.14 | pinometostat 0.011 | [5] -0.054 | [6] 0.125
active: [3] -0.917

DNM2 (UniProt P50570)
inactive: IRAK-1-4 Inhibitor I 0.022 | ibrutinib 0.017 | [1] -0.023 | ralimetinib -0.02 | [2] -0.081 | [3] -0.075 | [4] 0.029 | pinometostat -0.014 | [5] -0.012 | [6] 0.076

DAB2 (UniProt P98082)
inactive: IRAK-1-4 Inhibitor I -0.009 | ibrutinib 0.004 | [1] -0.093 | ralimetinib 0.082 | [2] -0.119 | [3] -0.02 | [4] 0.138 | pinometostat 0.049 | [5] -0.031 | [6] -0.075

CTU1 (UniProt Q7Z7A3)
inactive: IRAK-1-4 Inhibitor I 0.026 | ibrutinib 0.041 | [1] 0.02 | ralimetinib 0.005 | [2] -0.054 | [3] -0.052 | [4] -0.041 | pinometostat 0.007 | [5] 0.007 | [6] -0.021

CYBA (UniProt P13498)
Chain of UniProt P13498 (P13498 whole entry, looked up): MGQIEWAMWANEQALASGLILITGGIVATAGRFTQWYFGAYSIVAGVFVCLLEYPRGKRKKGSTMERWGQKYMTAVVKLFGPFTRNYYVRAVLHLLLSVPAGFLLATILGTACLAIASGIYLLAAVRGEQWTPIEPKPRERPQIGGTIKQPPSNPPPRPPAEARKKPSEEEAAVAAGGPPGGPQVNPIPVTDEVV
active: [3] -0.43
inactive: IRAK-1-4 Inhibitor I 0.044 | ibrutinib 0.024 | [1] -0.024 | ralimetinib -0.041 | [2] -0.152 | [4] 0.121 | pinometostat -0.036 | [5] -0.018 | [6] -0.026

EXOC6 (UniProt Q8TAG9)
inactive: IRAK-1-4 Inhibitor I -0.046 | ibrutinib -0.007 | [1] -0.014 | ralimetinib 0.102 | [2] -0.084 | [4] 0.042 | pinometostat 0.056 | [5] 0.158 | [6] 0.032
active: [3] -0.397

DSN1 (UniProt Q9H410)
inactive: IRAK-1-4 Inhibitor I -0.143 | ibrutinib -0.038 | [1] -0.041 | ralimetinib -0.131 | [2] -0.055 | [3] -0.106 | [4] 0.004 | pinometostat -0.037 | [5] -0.036 | [6] -0.045

CWC27 (UniProt Q6UX04)
inactive: IRAK-1-4 Inhibitor I -0.045 | ibrutinib -0.111 | [1] -0.133 | ralimetinib 0.048 | [2] -0.08 | [3] 0.018 | [4] -0.007 | pinometostat -0.023 | [5] -0.045 | [6] 0.199

DAG1 (UniProt Q14118)
inactive: IRAK-1-4 Inhibitor I -0.019 | ibrutinib -0.024 | [1] -0.029 | ralimetinib -0.076 | [2] 0.003 | [3] 0.169 | [4] 0.008 | pinometostat 0.04 | [5] -0.008 | [6] 0.067

ECH1 (UniProt Q13011)
inactive: IRAK-1-4 Inhibitor I 0.056 | ibrutinib -0.003 | [1] -0.058 | ralimetinib 0.087 | [2] -0.112 | [3] -0.164 | [4] -0.033 | pinometostat 0.003 | [5] 0.086 | [6] 0.076

DHX16 (UniProt O60231)
active: [1] -0.257
inactive: IRAK-1-4 Inhibitor I -0.006 | ibrutinib 0 | ralimetinib -0.001 | [2] -0.025 | [3] -0.002 | [4] 0.009 | pinometostat 0.004 | [5] -0.045 | [6] 0.159

DYNC1I2 isoform 2 (UniProt Q13409)
inactive: IRAK-1-4 Inhibitor I 0.012 | ibrutinib 0.126 | [1] 0.106 | ralimetinib 0.055 | [2] -0.133 | [3] -0.105 | [4] 0.154 | pinometostat 0.023 | [6] -0.05

DHPS (UniProt P49366)
inactive: IRAK-1-4 Inhibitor I 0.011 | ibrutinib -0.004 | [1] 0.02 | ralimetinib -0.04 | [2] -0.043 | [3] 0.047 | [4] -0.012 | pinometostat -0.095 | [5] 0.008 | [6] -0.027

DOLPP1 (UniProt Q86YN1)
inactive: IRAK-1-4 Inhibitor I 0.008 | ibrutinib -0.017 | [1] -0.19 | ralimetinib -0.128 | [3] -0.045 | [4] -0.154 | pinometostat -0.056 | [5] 0.016 | [6] 0.036
